Inconclusive results are not listed. Active and inactive are the calls of the source. The call rests on the fitted dose curve; in most records, active means well fitted curve in the direction sought with a large enough effect in the signal ratio, with a control signal flat (not every such curve was filed as active); inconclusive means small, poorly fitted or top-dose-only effect, or effect the other way, or a change in a side signal; inactive means no such curve, though single readings can be large or run the other way; the % refers to the signal ratio.
Biological target: Estrogen receptor (Homo sapiens) (UniProt P03372)
Sequence (P03372 whole entry, looked up): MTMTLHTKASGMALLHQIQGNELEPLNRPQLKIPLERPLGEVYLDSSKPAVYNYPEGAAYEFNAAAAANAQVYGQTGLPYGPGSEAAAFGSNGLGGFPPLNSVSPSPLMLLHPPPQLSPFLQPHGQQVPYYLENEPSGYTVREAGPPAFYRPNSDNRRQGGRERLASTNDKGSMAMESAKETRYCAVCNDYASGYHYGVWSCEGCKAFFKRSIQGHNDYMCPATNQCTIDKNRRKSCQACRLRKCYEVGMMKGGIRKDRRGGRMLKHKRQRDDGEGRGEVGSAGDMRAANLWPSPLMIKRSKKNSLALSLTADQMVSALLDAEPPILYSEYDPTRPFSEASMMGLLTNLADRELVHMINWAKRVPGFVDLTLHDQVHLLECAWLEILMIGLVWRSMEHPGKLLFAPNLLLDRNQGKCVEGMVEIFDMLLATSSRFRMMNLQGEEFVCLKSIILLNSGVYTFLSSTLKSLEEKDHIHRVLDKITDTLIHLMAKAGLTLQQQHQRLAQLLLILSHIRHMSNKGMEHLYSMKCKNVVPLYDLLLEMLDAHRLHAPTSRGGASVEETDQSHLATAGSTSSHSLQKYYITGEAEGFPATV
Assay: qHTS assay for small molecule antagonists of estrogen receptor alpha signaling (AID 588513)
Details: ER-alpha-UAS-bla HEK293, beta-lactamase ratio, antagonist mode; series mostly up to 76.9 µM; activity, negative = inhibition: at the top concentration
Description: NIH Chemical Genomics Center [NCGC]
U.S. Environmental Protection Agency [EPA]
National Institutes of Environmental Health Sciences [NIEHS]
National Toxicology Program [NTP]
Estrogen receptor alpha (ER-alpha) is an important member of nuclear hormone receptors. ER-alpha plays important role in breast cancer as well as in other women's health issues. The majority of breast cancers is estrogen receptor (ER) positive and depends on estrogen for growth. There is also growing concern for some of environmental chemicals which may contribute the increasing the incidence of breast cancer. Therefore, it is important to understand the effect of environmental chemicals in ER-alpha signaling pathway.
NCGC Assay Protocol Summary
Using a beta-lactamase reporter-gene under control of the ER response element, a cell-based assay [ER-alpha-UAS-bla GripTiteTM cell-Based Assay from Invitrogen] was used to measure ER-alpha signaling pathway in antagonist mode. ER-alpha-UAS-bla-GripTite HEK 293 cells were used with assay medium containing 2% charcoal/dextran treated FBS, 0.1 mM NEAA and 1 mM sodium pyruvate. Cells were cultured in this assay medium overnight in the flasks before the assay. The assay was performed in clear bottom black Greiner 1536-well plates. 17-beta-estradiol was used as a positive control in the screen. Library compounds were measured for their ability to inhibit the reporter gene activity. Compounds were screened in a titration series in 1536-well format. […] Data was normalized relative to 17-beta-estradiol control (0.5nM, 100%), and DMSO only wells (basal, 0%). Concentration-response titration points for each compound were fitted to the Hill equation yielding concentrations of half-maximal inhibition (IC50) and maximal response (efficacy) values.
qHTS protocol for ER-alpha beta-lactamase assay in antagonist mode
[Step] [Parameter] [Value] [Description]
1. Reagent; 5 uL; 5000 cells/well
2. Incubation; 37 C for 4 hrs
- Dose response, Start 38uM, 1:2 dilutions with duplicates
- Two columns with 38 and 19uM (final) concentration.
5. Agonist (Stimulator); 1uL; 17-beta-estradiol at 0.5nM (final) concentration
6. Incubation; 37 C for 18 hrs
7. Detection reagent; 1 uL of CCF4-dye
8. Incubation; RT for 2 hrs
9. Detection; Fluorescence; Envision plate reader or Acumen plate reader
On the % scale 0 is the no-effect control and ±100 the full control effect.

SMILES	outcome	activity, negative = inhibition
NS(=O)(=O)c1cc2c(cc1Cl)NCNS2(=O)=O	inactive	
COc1ccc2[nH]cc(CCNC(C)=O)c2c1	inactive	
Cc1cn([C@H]2C[C@H](N=[N+]=[N-])[C@@H](CO)O2)c(=O)[nH]c1=O	inactive	
COc1ccc2c(c1)c(CC(=O)O)c(C)n2C(=O)c1ccc(Cl)cc1		-17.2% (inactive)
CC(C)(Oc1ccc(C2CC2(Cl)Cl)cc1)C(=O)O (stereo not given)		-27.2% (inactive)
NCCS(=O)(=O)O		7.94% (inactive)
CC(C)Cc1ccc(C(C)C(=O)O)cc1 (stereo not given)		-17.7% (inactive)
CCOC(=O)C(C)(C)Oc1ccc(Cl)cc1		-5.01% (inactive)
CC(C)C(=O)Nc1ccc([N+](=O)[O-])c(C(F)(F)F)c1		-5.7% (inactive)
Cn1c(=O)c2[nH]cnc2n(C)c1=O		7.92% (inactive)
Nc1ccn([C@H]2CC[C@@H](CO)O2)c(=O)n1	inactive	
Nc1c2c(nc3ccccc13)CCCC2		48.7% (inactive)
O=c1[nH]cc(F)c(=O)[nH]1		9.83% (inactive)
N[C@@H](Cc1c[nH]c2ccc(O)cc12)C(=O)O		17.6% (inactive)
Cc1ccc(-c2cc(C(F)(F)F)nn2-c2ccc(S(N)(=O)=O)cc2)cc1		-24% (inactive)

Source: PubChem BioAssay (NCATS)
